Among the targets are PITX2 (Homo sapiens, UniProt Q99697 72-157); SHOX (Homo sapiens, UniProt O15266 103-189, R173C); VAX1 (Homo sapiens, UniProt Q5SQQ9 86-172).
Test in all cases: PBM; 200 nM protein, PBS
Common to all, as to conditions: dsDNA, one strand shown

The target of test [1] is PRRX1 (Homo sapiens, UniProt P54821 80-166, F113S).
Test [2] has as its target HOXA2 (Homo sapiens, UniProt O43364 129-215, R185T).
In test [3] the target is HOXD13 (Homo sapiens, UniProt P35453 263-343, T313R).
The target in test [4] is HOXA2 (Homo sapiens, UniProt O43364 129-215, R185K).
Test [5] has as its target HOXD13 (Homo sapiens, UniProt P35453 263-343).
Test [6] deals with HOXD13 (Homo sapiens, UniProt P35453 263-343, T313A).
For test [7], the target named is HOXA2 (Homo sapiens, UniProt O43364 129-215, Y150S).
Test [8] deals with NKX3-2 (Homo sapiens, UniProt P78367 192-278, P234S).
The target in test [9] is PRRX1 (Homo sapiens, UniProt P54821 80-166).
For test [10], the target named is HOXA2 (Homo sapiens, UniProt O43364 129-215).
Test [11] addresses NKX3-2 (Homo sapiens, UniProt P78367 192-278).
For test [12], the target named is PROP1 (Homo sapiens, UniProt O75360 56-141).
Test [13] has as its target PROP1 (Homo sapiens, UniProt O75360 56-141, R99H).
Test [14] addresses PROP1 (Homo sapiens, UniProt O75360 56-141, F88S).
In test [15] the target is ALX1 (Homo sapiens, UniProt Q15699 118-204, L144V).
Test [16] concerns the target ALX3 (Homo sapiens, UniProt O95076 139-225, N203Q).
The target of test [17] is ALX1 (Homo sapiens, UniProt Q15699 118-204, L144R).
Test [18] concerns the target ALX3 (Homo sapiens, UniProt O95076 139-225).
Test [19] has as its target ALX3 (Homo sapiens, UniProt O95076 139-225, L168Q).
In test [20] the target is ALX3 (Homo sapiens, UniProt O95076 139-225, L168V).
For test [21], the target named is ALX1 (Homo sapiens, UniProt Q15699 118-204).
Test [22] concerns the target ALX3 (Homo sapiens, UniProt O95076 139-225, N203S).
Test [23] deals with MSX2 (Homo sapiens, UniProt P35548 130-214, R199I).
Test [24] deals with MSX2 (Homo sapiens, UniProt P35548 130-214).
The target of test [25] is MSX2 (Homo sapiens, UniProt P35548 130-214, F161Y).
Chain of MSX2 (Homo sapiens, UniProt P35548 130-214, F161Y) (P35548 130-214 F161Y): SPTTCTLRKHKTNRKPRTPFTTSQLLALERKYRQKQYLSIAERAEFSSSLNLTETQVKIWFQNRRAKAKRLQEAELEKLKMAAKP

Chain of PRRX1 (Homo sapiens, UniProt P54821 80-166, F113S) (P54821 80-166 F113S): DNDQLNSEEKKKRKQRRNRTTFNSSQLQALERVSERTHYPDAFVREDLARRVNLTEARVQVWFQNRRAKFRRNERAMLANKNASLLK
Chain of PRRX1 (Homo sapiens, UniProt P54821 80-166) (P54821 80-166): as the sequence (P54821 80-166 F113S) above, with S34F counted along it
Chain of PROP1 (Homo sapiens, UniProt O75360 56-141) (O75360 56-141): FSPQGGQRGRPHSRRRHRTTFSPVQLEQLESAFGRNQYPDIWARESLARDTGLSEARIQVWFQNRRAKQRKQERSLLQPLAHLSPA
Chain of PROP1 (Homo sapiens, UniProt O75360 56-141, F88S) (O75360 56-141 F88S): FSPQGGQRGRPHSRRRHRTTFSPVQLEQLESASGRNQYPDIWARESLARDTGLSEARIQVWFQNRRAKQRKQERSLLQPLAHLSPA
Chain of PROP1 (Homo sapiens, UniProt O75360 56-141, R99H) (O75360 56-141 R99H): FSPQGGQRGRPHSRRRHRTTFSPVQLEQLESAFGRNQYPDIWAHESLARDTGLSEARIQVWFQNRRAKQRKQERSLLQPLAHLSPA
Chain of VAX1 (Q5SQQ9 86-172): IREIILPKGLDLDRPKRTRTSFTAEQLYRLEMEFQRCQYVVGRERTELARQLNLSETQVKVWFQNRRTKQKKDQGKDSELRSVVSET
Chain of ALX3 (Homo sapiens, UniProt O95076 139-225, N203S) (O95076 139-225 N203S): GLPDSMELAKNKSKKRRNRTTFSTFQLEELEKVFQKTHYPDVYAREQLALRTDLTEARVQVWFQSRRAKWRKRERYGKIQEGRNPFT
Chain of ALX3 (Homo sapiens, UniProt O95076 139-225, L168V) (O95076 139-225 L168V): as the sequence (O95076 139-225 N203S) above, with L30V, S65N counted along it
Chain of HOXD13 (Homo sapiens, UniProt P35453 263-343, T313R) (P35453 263-343 T313R): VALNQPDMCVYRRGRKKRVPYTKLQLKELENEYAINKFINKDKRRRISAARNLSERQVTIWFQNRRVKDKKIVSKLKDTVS
Chain of MSX2 (Homo sapiens, UniProt P35548 130-214, R199I) (P35548 130-214 R199I): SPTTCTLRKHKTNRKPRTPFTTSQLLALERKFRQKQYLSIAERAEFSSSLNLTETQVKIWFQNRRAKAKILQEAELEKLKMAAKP
Chain of HOXD13 (Homo sapiens, UniProt P35453 263-343) (P35453 263-343): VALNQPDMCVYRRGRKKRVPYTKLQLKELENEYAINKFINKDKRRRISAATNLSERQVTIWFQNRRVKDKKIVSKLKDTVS
Chain of NKX3-2 (Homo sapiens, UniProt P78367 192-278) (P78367 192-278): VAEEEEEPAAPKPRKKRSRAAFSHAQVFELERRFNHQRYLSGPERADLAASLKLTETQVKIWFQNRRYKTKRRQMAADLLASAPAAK
Chain of ALX3 (Homo sapiens, UniProt O95076 139-225) (O95076 139-225): as the sequence (O95076 139-225 N203S) above, with S65N counted along it
Chain of ALX3 (Homo sapiens, UniProt O95076 139-225, L168Q) (O95076 139-225 L168Q): as the sequence (O95076 139-225 N203S) above, with L30Q, S65N counted along it
Chain of ALX1 (Homo sapiens, UniProt Q15699 118-204, L144V) (Q15699 118-204 L144V): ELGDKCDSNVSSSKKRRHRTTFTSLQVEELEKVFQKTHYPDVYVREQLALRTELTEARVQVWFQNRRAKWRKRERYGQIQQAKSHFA
Chain of HOXA2 (Homo sapiens, UniProt O43364 129-215) (O43364 129-215): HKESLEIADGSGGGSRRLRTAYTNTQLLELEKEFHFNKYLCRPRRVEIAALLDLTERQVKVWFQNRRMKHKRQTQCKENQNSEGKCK
Chain of HOXA2 (Homo sapiens, UniProt O43364 129-215, R185T) (O43364 129-215 R185T): as the sequence (O43364 129-215) above, with R57T counted along it
Chain of MSX2 (Homo sapiens, UniProt P35548 130-214) (P35548 130-214): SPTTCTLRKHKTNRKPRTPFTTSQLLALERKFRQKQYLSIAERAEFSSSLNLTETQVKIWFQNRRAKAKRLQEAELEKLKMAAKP
Chain of ALX1 (Homo sapiens, UniProt Q15699 118-204) (Q15699 118-204): as the sequence (Q15699 118-204 L144V) above, with V27L counted along it
Chain of HOXA2 (Homo sapiens, UniProt O43364 129-215, Y150S) (O43364 129-215 Y150S): as the sequence (O43364 129-215) above, with Y22S counted along it
Chain of SHOX (O15266 103-189 R173C): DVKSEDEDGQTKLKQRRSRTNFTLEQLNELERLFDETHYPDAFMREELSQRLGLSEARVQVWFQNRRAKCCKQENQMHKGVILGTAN
Chain of ALX3 (Homo sapiens, UniProt O95076 139-225, N203Q) (O95076 139-225 N203Q): as the sequence (O95076 139-225 N203S) above, with S65Q counted along it
Chain of HOXD13 (Homo sapiens, UniProt P35453 263-343, T313A) (P35453 263-343 T313A): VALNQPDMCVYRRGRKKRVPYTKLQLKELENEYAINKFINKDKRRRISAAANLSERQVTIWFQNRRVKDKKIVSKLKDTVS
Chain of ALX1 (Homo sapiens, UniProt Q15699 118-204, L144R) (Q15699 118-204 L144R): as the sequence (Q15699 118-204 L144V) above, with V27R counted along it
Chain of HOXA2 (Homo sapiens, UniProt O43364 129-215, R185K) (O43364 129-215 R185K): as the sequence (O43364 129-215) above, with R57K counted along it
Chain of NKX3-2 (Homo sapiens, UniProt P78367 192-278, P234S) (P78367 192-278 P234S): as the sequence (P78367 192-278) above, with P43S counted along it

GCTCGGCC: the binding signal was 9.12 upbm affinity estimate (log intensity, higher = more binding, comparable within an allelic series) with PRRX1 [1]; 7.15 upbm affinity estimate (log intensity, higher = more binding, comparable within an allelic series) with HOXA2 [2]; 9.46 upbm affinity estimate (log intensity, higher = more binding, comparable within an allelic series) with HOXD13 [3]; 10.3 upbm affinity estimate (log intensity, higher = more binding, comparable within an allelic series) in the test with HOXA2 [4]; 9.56 upbm affinity estimate (log intensity, higher = more binding, comparable within an allelic series) with HOXD13 [5]; 9.62 upbm affinity estimate (log intensity, higher = more binding, comparable within an allelic series) in the test with HOXD13 [6]. Further, the binding signal with HOXA2 [7] was 10.3 upbm affinity estimate (log intensity, higher = more binding, comparable within an allelic series); with NKX3-2 [8], 10.3 upbm affinity estimate (log intensity, higher = more binding, comparable within an allelic series); with PRRX1 [9], 9.13 upbm affinity estimate (log intensity, higher = more binding, comparable within an allelic series); in the test with HOXA2 [10], 6.97 upbm affinity estimate (log intensity, higher = more binding, comparable within an allelic series); with NKX3-2 [11], 10.3 upbm affinity estimate (log intensity, higher = more binding, comparable within an allelic series).
As to ACGTTGCG, the binding signal with PRRX1 [1] was 9.5 upbm affinity estimate (log intensity, higher = more binding, comparable within an allelic series); in the test with PITX2, 7.94 upbm affinity estimate (log intensity, higher = more binding, comparable within an allelic series); in the test with PRRX1 [9], 9.22 upbm affinity estimate (log intensity, higher = more binding, comparable within an allelic series).
For the sequence CTTAATCA, the binding signal with PRRX1 [1] is 10.9 upbm affinity estimate (log intensity, higher = more binding, comparable within an allelic series); with PROP1 [12] it was 10.5 upbm affinity estimate (log intensity, higher = more binding, comparable within an allelic series); with PROP1 [13] it was 9.83 upbm affinity estimate (log intensity, higher = more binding, comparable within an allelic series); with PROP1 [14], 7.41 upbm affinity estimate (log intensity, higher = more binding, comparable within an allelic series); with PRRX1 [9], 13 upbm affinity estimate (log intensity, higher = more binding, comparable within an allelic series).
Consider ACCGAGGG, for which the binding signal is 8.94 upbm affinity estimate (log intensity, higher = more binding, comparable within an allelic series) with PRRX1 [1]; 6.46 upbm affinity estimate (log intensity, higher = more binding, comparable within an allelic series) with ALX1 [15]; 7.64 upbm affinity estimate (log intensity, higher = more binding, comparable within an allelic series) with ALX3 [16]; 6.47 upbm affinity estimate (log intensity, higher = more binding, comparable within an allelic series) with ALX1 [17]; 7.78 upbm affinity estimate (log intensity, higher = more binding, comparable within an allelic series) in the test with ALX3 [18]; 7.65 upbm affinity estimate (log intensity, higher = more binding, comparable within an allelic series) with ALX3 [19]. Further, the binding signal is 7.64 upbm affinity estimate (log intensity, higher = more binding, comparable within an allelic series) with ALX3 [20]; 6.38 upbm affinity estimate (log intensity, higher = more binding, comparable within an allelic series) in the test with ALX1 [21]; 7.63 upbm affinity estimate (log intensity, higher = more binding, comparable within an allelic series) with ALX3 [22]; 9.32 upbm affinity estimate (log intensity, higher = more binding, comparable within an allelic series) in the test with PRRX1 [9].
Take AATTATGC: the binding signal is 11.1 upbm affinity estimate (log intensity, higher = more binding, comparable within an allelic series) in the test with PRRX1 [1] and 9.27 upbm affinity estimate (log intensity, higher = more binding, comparable within an allelic series) in the test with SHOX.
For the sequence AGTGGTAA, the binding signal with PRRX1 [1] is 10 upbm affinity estimate (log intensity, higher = more binding, comparable within an allelic series); with VAX1, 9.41 upbm affinity estimate (log intensity, higher = more binding, comparable within an allelic series); with PRRX1 [9] it was 11.2 upbm affinity estimate (log intensity, higher = more binding, comparable within an allelic series).
In the case of GCCCGTCC, the binding signal with PRRX1 [1] is 9.26 upbm affinity estimate (log intensity, higher = more binding, comparable within an allelic series); in the test with PROP1 [12], 6.49 upbm affinity estimate (log intensity, higher = more binding, comparable within an allelic series); with PROP1 [13], 6.5 upbm affinity estimate (log intensity, higher = more binding, comparable within an allelic series); with PROP1 [14] it was 6.38 upbm affinity estimate (log intensity, higher = more binding, comparable within an allelic series); in the test with PRRX1 [9] it was 8.92 upbm affinity estimate (log intensity, higher = more binding, comparable within an allelic series).
As to CGGCACCG, the binding signal is 9.31 upbm affinity estimate (log intensity, higher = more binding, comparable within an allelic series) with PRRX1 [1]; 9.48 upbm affinity estimate (log intensity, higher = more binding, comparable within an allelic series) with MSX2 [23]; 7.77 upbm affinity estimate (log intensity, higher = more binding, comparable within an allelic series) with PITX2; 9.42 upbm affinity estimate (log intensity, higher = more binding, comparable within an allelic series) in the test with MSX2 [24]; 9.54 upbm affinity estimate (log intensity, higher = more binding, comparable within an allelic series) with MSX2 [25]; 9.57 upbm affinity estimate (log intensity, higher = more binding, comparable within an allelic series) with PRRX1 [9].
